A short description of assay [1]: Drug repurposing screens with cells derived from glioblastoma tumor samples (AID 1345199). Also: nearly all actives have a fitted effect of over 40% in size. The settings on record: GBM patient neurospheres viability, ATP luminescence, 48 h. The essentials:
(§1)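 Primary testing used CD133+ neurospheres from four GBM patients, seven concentrations, 48 h exposure and ATP-based viability; confirmation added three slower-growing patient lines.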

Another assay relates to astro (control astrocytes). The assay is described as above. The conditions noted are these: viability, ATP luminescence, 48 h; series mostly up to 45.9 µM. The essentials: as §1
Setting [2] is: at 45.9 µM (top of the series), tumour line B.
Setting [3] is: at 45.9 µM (top of the series), tumour line D.
Setting [4] is: at 46.1 µM (top of the series), tumour line C.

Records with an inconclusive call do not appear. Unmarked numbers belong to inactive results. Calls of active or inactive are those of the source. Calls follow the shape of the dose curve; as a rule, active = well fitted inhibition curve with a large enough effect; inconclusive = small, poorly fitted or top-dose-only effect; inactive = flat fitted curve, though single readings scatter.

Among the data in PubChem BioAssay (NCATS) are activity, negative = cell killing and Potency values, retold here.
% is scaled to controls: 0 for no effect and ±100 for the full control effect; potency is read from the fitted curve at half-maximal effect.

For the molecule `COC1=C(C(=O)O)N2C(=O)[C@@H](NC(=O)[C@H](N)C3=CCC=CC3)[C@H]2SC1`, the activity, negative = cell killing in assay [1] (setting [2]) was -9.93%; in assay [1] (setting [3]) it was -11%; in assay [1] (setting [4]), 6.55%. In the assay with astro, the Potency entry is “inactive”.

On to `O.O=C([O-])CC([S-])C(=O)[O-].[Au+].[Na+].[Na+]` (stereo not drawn), for which the activity, negative = cell killing is -5.96% in assay [1] (setting [2]), 2.25% in assay [1] (setting [3]) and 15.2% in assay [1] (setting [4]). Besides, in the assay on astro, the Potency result is “inactive”.

Take `C/C=C(/CC[C@@H](C)[C@H]1CC[C@H]2C3=CC[C@H]4[C@H](C)[C@@H](O)CC[C@]4(C)[C@H]3CC[C@]12C)C(C)C`: the activity, negative = cell killing is -6.71% in assay [1] (setting [2]), -7.38% in assay [1] (setting [3]) and 9.21% in assay [1] (setting [4]). For the same molecule, in the assay with astro, the Potency entry was “inactive”.

Regarding `COc1cc2[nH]c(C)c(CCN3CCN(c4ccccc4)CC3)c2cc1OC`, the figures for the activity, negative = cell killing in assay [1] (setting [2]) and in assay [1] (setting [4]) were -18.7% and -15.6%, respectively. Also, the Potency in assay [1] (tumour line A) was 15.8 µM (active). Moreover, in the assay on astro, the Potency entry is “inactive”.

Regarding `CC#CCC(C)[C@H](O)/C=C/[C@@H]1[C@H]2c3cccc(CCCC(=O)O)c3O[C@H]2C[C@H]1O` (stereo partly drawn), the activity, negative = cell killing in assay [1] (setting [2]) is -5.83%; in assay [1] (setting [3]) it was 2.53%; in assay [1] (setting [4]), -26.2%. Further, the Potency result in the assay on astro was “inactive”.

Turning to `CC[C@H]1OC(=O)[C@H](C)[C@@H](O[C@H]2C[C@@](C)(OC)[C@@H](O)[C@H](C)O2)[C@H](C)[C@@H](O[C@@H]2O[C@H](C)C[C@H](N(C)C)[C@H]2O)[C@](C)(O)C[C@@H](C)[C@@H]2N[C@@H](COCCOC)O[C@@H]([C@H]2C)[C@]1(C)O`, the activity, negative = cell killing in assay [1] (setting [2]) is -7.98%; in assay [1] (setting [4]) it was -7.79%. Moreover, the Potency in assay [1] (tumour line A) is 11.2 µM (active). The Potency result in the assay on astro is “inactive”.

For `C=C1C(=C/C=C2\CCC[C@]3(C)[C@@H]([C@H](C)CCCC(C)(C)O)CC[C@@H]23)C[C@@H](O)C[C@@H]1O`, in assay [1] (setting [2]), the activity, negative = cell killing is -26.6%. For the same molecule, the Potency is 17.8 µM (active) in assay [1] (tumour line A), 20 µM (active) in assay [1] (tumour line D) and 22.4 µM (active) in the assay with astro.
